Among the test systems are ACVR2A; ACVR2B; ACVRL1; ADCK4; AKT1; AKT2; AKT3; ALK; ANKK1; AURKA; AURKB; AURKC; AXL.
Holding throughout (conditions): concentration: 1 μM, replicates: in singlicate, n = 1
For another assay, the system named is T1, ADCK3.
T1 construct: gene CABC1

The test system of another assay is T2, AMPK-alpha1.
T2 construct: gene PRKAA1

The test system of the next assay is T3, AMPK-alpha2.
T3 construct: gene PRKAA2

The next assay deals with T4, ARK5.
T4 construct: gene NUAK1

Another assay has as its system T5, ASK1.
T5 construct: gene MAP3K5

The next assay concerns T6, ASK2.
T6 construct: gene MAP3K6

The subject of the next assay is T7, BIKE.
T7 construct: gene BMP2K

Where “and” joins values, the source holds several entries; their conditions need not be identical. Equal entries are not always repeated. Where two headings read alike, the source gives them in different places.
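Further: KINOMEscan kinase panel screen.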

Regarding `O=C(NCCCN1CCOCC1)c1cccc(Nc2nccc(Nc3ccc(Oc4ccccc4)cc3)n2)c1` [GW663929], the “%Inh” value in the assay with ACVR2A came out at 0%; with ACVR2B, 5%; in the assay on ACVRL1, 0%; in the assay with ADCK3, 15%; with ADCK4, 36%; with AKT1, 0%. The “%Inh” value in the assay on AKT2 is recorded as 11%; in the assay on AKT3, 0%; with ALK it was 7%; in the assay with AMPK-alpha1, 0%; in the assay on AMPK-alpha2, 0%; in the assay with ANKK1, 20%. The “%Inh” value in the assay on ARK5 turned out to be 29%; in the assay on ASK1 it was 3%; in the assay on ASK2 it was 0%; with AURKA, 36%; in the assay on AURKB it was 11%; with AURKC, 14%. The results for the “%Inh” value with AXL and in the assay with BIKE were 11% and 27%, respectively.

Take `COc1ccc(Nc2ncc(C#N)c(Nc3ccccc3C(N)=O)n2)cc1N1CCN(C)CC1.Cl` [GSK1558669]: the “%Inh” value with ACVR2A stood at 0%; in the assay with ACVR2B, 0%; with ACVRL1, 0%; in the assay with ADCK3, 0%; with ADCK4, 52%; in the assay on AKT1, 8%. In addition, the “%Inh” value in the assay on AKT2 is 63%; in the assay on AKT3, 0%; in the assay with ALK it was 95.7%; in the assay on AMPK-alpha1 it was 97.3%; with AMPK-alpha2 it was 99.8%; in the assay with ANKK1 it was 52%. In addition, the “%Inh” value stood at 100% in the assay with ARK5; 0% with ASK1; 22% with ASK2; 99.9% with AURKA; 99.9% in the assay with AURKB; 100% in the assay on AURKC. The results for the “%Inh” value with AXL and in the assay with BIKE were 98.9% and 100%, respectively.

For `Nc1nccc(-c2c(-c3ccc(F)cc3)ncn2C2CCN(CC(F)(F)F)CC2)n1` [SB-236560], the “%Inh” value with ACVR2A is 0%; in the assay with ACVR2B it was 0%; in the assay on ACVRL1, 0%; in the assay with ADCK3, 0%; with ADCK4, 47%; in the assay with AKT1 it was 0%. In addition, the “%Inh” value in the assay on AKT2 turned out to be 0%; in the assay on AKT3 it was 0%; in the assay with ALK it was 29%; in the assay with AMPK-alpha1 it was 0%; in the assay with AMPK-alpha2 it was 0%; in the assay on ANKK1, 0%. The “%Inh” value in the assay with ARK5 is listed as 0%; in the assay on ASK1, 0%; with ASK2, 0%; in the assay with AURKA it was 2%; in the assay on AURKB, 0%; with AURKC it was 0%. Moreover, the “%Inh” value with AXL amounted to 46%; in the assay with BIKE, 0%.

As for `Cl.Cl.Cl.Fc1ccc(-c2ncn(C3CCNCC3)c2-c2ccnc(Nc3ccccc3)n2)cc1` [SB-238039], the “%Inh” value in the assay on ACVR2A was 0%; in the assay with ACVR2B (1 µM), 0% and 18%; with ACVRL1 (1 µM) it was 20% and 17%; in the assay on ADCK3, 0%; with ADCK4 (1 µM), 25% and 1%; with AKT1 (1 µM), 21% and 0%. Also, the “%Inh” value in the assay on AKT2 (1 µM) is 10% and 7%; with AKT3 (1 µM) it was 24% and 37%; with ALK (1 µM), 21% and 0%; with AMPK-alpha1 (1 µM) it was 15% and 2%; in the assay with AMPK-alpha2 (1 µM) it was 17% and 0%; with ANKK1 it was 0%. For the same molecule, the “%Inh” value is 9% and 10% with ARK5 (1 µM); 34% and 1% with ASK1 (1 µM); 0% in the assay on ASK2; 16% and 36% with AURKA (1 µM); 25% and 0% with AURKB (1 µM); 0% and 19% in the assay with AURKC (1 µM). Also, the “%Inh” value was 0% and 44% in the assay with AXL (1 µM); 0% and 9% in the assay on BIKE (1 µM).

Turning to `[2H]C([2H])(c1cccc(C(F)(F)F)c1C)n1ccn2c(=O)nc(N3CCOCC3)cc12` [GSK2336394], the “%Inh” value amounted to 0% in the assay with ACVR2A; 1% in the assay with ACVR2B; 31% with ACVRL1; 8% in the assay on ADCK3; 28% with ADCK4; 0% in the assay with AKT1. In addition, the “%Inh” value in the assay with AKT2 turned out to be 0%; in the assay with AKT3 it was 0%; in the assay with ALK it was 17%; in the assay on AMPK-alpha1, 0%; with AMPK-alpha2 it was 15%; in the assay on ANKK1 it was 0%. In addition, the “%Inh” value in the assay with ARK5 was 0%; in the assay with ASK1, 1%; in the assay with ASK2 it was 0%; with AURKA it was 0%; in the assay on AURKB, 11%; with AURKC, 13%. Besides, the “%Inh” value with AXL is recorded as 8%; in the assay with BIKE it was 23%.

For `O=c1cc(N2CCOCC2)nc2n(Cc3cccc(Cl)c3Cl)c(C3CC3)nn12` [GSK2358994], the “%Inh” value in the assay on ACVR2A was found to be 0%; with ACVR2B it was 0%; with ACVRL1, 9%; in the assay on ADCK3 it was 11%; in the assay with ADCK4 it was 0%; in the assay with AKT1 it was 12%. For the same molecule, the “%Inh” value was determined as 0% in the assay with AKT2; 0% in the assay on AKT3; 0% in the assay with ALK; 5% in the assay on AMPK-alpha1; 0% with AMPK-alpha2; 0% in the assay on ANKK1. The “%Inh” value is recorded as 0% with ARK5; 0% with ASK1; 0% in the assay with ASK2; 0% with AURKA; 4% with AURKB; 0% with AURKC. Also, the “%Inh” value stood at 3% in the assay with AXL and 0% in the assay on BIKE.

Consider `O=C(Nc1n[nH]c2cc(-c3cccc(F)c3)ccc12)C1CC1` [SB-735464], for which the “%Inh” value in the assay with ACVR2A turned out to be 32%; in the assay on ACVR2B, 50%; in the assay with ACVRL1, 4%; in the assay on ADCK3, 0%; with ADCK4 it was 0%; with AKT1, 0%. Further, the “%Inh” value in the assay on AKT2 stood at 0%; with AKT3, 19%; with ALK, 0%; with AMPK-alpha1, 10%; in the assay with AMPK-alpha2 it was 69%; in the assay on ANKK1 it was 0%. The “%Inh” value with ARK5 was 0%; with ASK1, 0%; in the assay with ASK2, 22%; in the assay with AURKA it was 18%; with AURKB it was 39%; in the assay on AURKC, 35%. In addition, the figures for the “%Inh” value with AXL and in the assay on BIKE were 27% and 21%, respectively.

For the molecule `CC(C)(CN)c1nc(-c2ccc(Cl)c(O)c2)c(-c2ccncc2)[nH]1.O=C(O)C(F)(F)F` [SB-477794], the “%Inh” value with ACVR2A (1 µM) was 1% and 25%; in the assay with ACVR2B (1 µM), 91.9% and 91%; in the assay with ACVRL1 (1 µM) it was 61% and 67%; in the assay with ADCK3 (1 µM) it was 7% and 17%; with ADCK4 (1 µM), 54% and 35%; in the assay on AKT1 (1 µM) it was 5% and 25%. Besides, the “%Inh” value is 21% and 8% in the assay on AKT2 (1 µM); 34% and 100% in the assay on AKT3 (1 µM); 34% and 16% in the assay on ALK (1 µM); 0% in the assay on AMPK-alpha1; 15% and 13% with AMPK-alpha2 (1 µM); 0% and 1% in the assay on ANKK1 (1 µM). Further, the “%Inh” value with ARK5 (1 µM) is 19% and 0%; in the assay on ASK1 (1 µM) it was 19% and 0%; in the assay on ASK2 (1 µM) it was 1% and 3%; in the assay on AURKA (1 µM) it was 8% and 0%; with AURKB (1 µM), 31% and 15%; in the assay on AURKC (1 µM), 0% and 30%. The “%Inh” value in the assay with AXL (1 µM) is 5% and 13%; in the assay with BIKE (1 µM), 0% and 21%.

The values above are taken from article PMC5540273 (PLoS ONE, 2017).
